Measured values as given in PubChem BioAssay (NCI).
Values joined by “and” are separate entries in the source; they are usually repeats but may differ in a detail not shown here. Equal values may be shown once. About 83,000 compounds went through this panel and 20% of them were active in at least one assay; those are over-represented in the sample as a whole.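 Note: values are percent growth. 100 is the growth of untreated cells, values between 100 and 0 indicate rising inhibition; between -100 and 0 indicates cell death.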 A structure can be active in one record and inactive in another. Active and inactive are the calls of the source. The calls were made as follows: active = growth percent below 10; inactive = the rest.

How the values were obtained:
Assay in all cases: NCI-60 one-dose screen, 48 h (100 = growth as untreated, 0 = no growth, -100 = all killed)
[1] = tested on: NCI-H23 lung; conditions: 10 µM
[2] = tested on: NCI-H226 lung; conditions: 10 µM
[3] = tested on: NCI-H322M lung; conditions: 10 µM
[4] = tested on: HOP-62 NSCLC; conditions: 10 µM
[5] = tested on: NCI-H460 lung; conditions: 10 µM
[6] = tested on: HOP-92 NSCLC; conditions: 10 µM
[7] = tested on: NCI-H522 lung; conditions: 10 µM unless noted
[8] = tested on: A549/ATCC NSCLC; conditions: 10 µM
[9] = tested on: 786-0 renal; conditions: 10 µM
[10] = tested on: COLO 205 colon; conditions: 10 µM

SMILES | growth [1] | growth [2] | growth [3] | growth [4] | growth [5] | growth [6] | growth [7] | growth [8] | growth [9] | growth [10]
OC(CN1CCCC2CCCCC21)c1cc2ccccc2c2ccccc12 (stereo unspecified) | 12.6% (inactive) | 39.3% (inactive) | 49.4% (inactive) | 11.2% (inactive) | 7.08% (active) | 25.1% (inactive) | 80.1% (inactive) | 51.5% (inactive) | -11.6% (active) | -73.2% (active)
O=C(O)COc1ccc(OCC(=O)O)cc1 | -0.769% (active) | -60.2% (active) | 39.3% (inactive) | -15% (active) | – | -3.9% (active) | -3.87% (active) | – | -9.28% (active) | 16% (inactive)
CCO/C=C1\SC(=S)N(c2cccc(O)c2)C1=O | 106% (inactive) | 96.1% (inactive) | 95.8% (inactive) | 97.4% (inactive) | – | – | – | – | 101% (inactive) | –
CCCC1CCC(=C2C(=O)CCC2=O)O1 (stereo unspecified) | 102% (inactive) and 98.7% (inactive) | 102% (inactive) and 108% (inactive) | 90.9% (inactive) and 96.9% (inactive) | 90.6% (inactive) and 101% (inactive) | 101% (inactive) and 113% (inactive) | 103% (inactive) | 121% (inactive) and 83.9% (inactive) | 110% (inactive) and 97.5% (inactive) | 105% (inactive) and 92.9% (inactive) | –
OCC1OC(n2cnc3c(=S)nc[nH]c32)C(O)C1O (stereo unspecified) | 104% (inactive) and 71.8% (inactive) | 100% (inactive) and 63.7% (inactive) | 96.5% (inactive) and 62.9% (inactive) | 115% (inactive) and 53.9% (inactive) | – | 56.6% (inactive) and 61.8% (inactive) | 77.3% (inactive) and 3.94% (active) | 99.6% (inactive) and 101% (inactive) | 100% (inactive) and 35.1% (inactive) | –
CN1CCN(CCCN2c3ccccc3Sc3ccc(C(F)(F)F)cc32)CC1 | 69.9% (inactive) | 101% (inactive) | – | 61.8% (inactive) | 33.6% (inactive) | – | 73% (inactive) | 59.4% (inactive) | 37.2% (inactive) | –
O=C(/C=C/c1ccccn1)c1ccccc1 | 83.8% (inactive) | 86.1% (inactive) | – | 93.8% (inactive) | – | 78.3% (inactive) | -75.6% (active) | 76.3% (inactive) | 15.6% (inactive) | 32% (inactive)
CCC(C)(C)c1cc(O)c(C(C)(C)CC)cc1O | 38.5% (inactive) | 41.8% (inactive) | – | 54.8% (inactive) | 21.2% (inactive) | -7.38% (active) | – | 49.9% (inactive) | – | 40.7% (inactive)
CC(=O)OCC(OC(C)=O)C(OC(C)=O)C(OC(C)=O)C(OC(C)=O)C(/C=N/Nc1ccccc1)=N/Nc1ccccc1 (stereo unspecified) | 79.9% (inactive) | 72.7% (inactive) | – | 66.8% (inactive) | – | 79.5% (inactive) | 40.6% (inactive) | 60.9% (inactive) | 63.6% (inactive) | 97.1% (inactive)
CCCCCCCCCCCCSC(=NC)NC | 35.4% (inactive) and 54.9% (inactive) | 66.3% (inactive) and 79.1% (inactive) | – | 76.3% (inactive) and 87.2% (inactive) | – | -1.15% (active) and 36% (inactive) | 57.7% (inactive) and 85% (inactive) | 64.4% (inactive) and 87.7% (inactive) | -23.8% (active) and 62.9% (inactive) | –
CS(=O)(=O)OC1CC(n2ccc(=O)[nH]c2=O)OC1COC(c1ccccc1)(c1ccccc1)c1ccccc1 (stereo unspecified) | 106% (inactive) | 104% (inactive) | – | 106% (inactive) | – | – | 86.1% (inactive) | 101% (inactive) | – | –
NC1=C(Cl)C(=O)c2ccccc2C1=O | 40.7% (inactive) | 103% (inactive) | – | 62.4% (inactive) | – | 96.8% (inactive) | 73.6% (inactive) | 45% (inactive) | 106% (inactive) | –
Cc1cc(NS(=O)(=O)c2ccc(N=Nc3cc(N=Nc4ccc(S(=O)(=O)Nc5cc(C)nc(C)n5)cc4)c4c(NC(=O)C(Cl)Cl)cccc4c3OC(=O)C(Cl)Cl)cc2)nc(C)n1 (tested in a mixture with another compound) | 107% (inactive) | 94.6% (inactive) and 96.1% (inactive) | – | 102% (inactive) and 103% (inactive) | – | 99% (inactive) and 120% (inactive) | 86.1% (inactive) and 3.96% (active) | 98.9% (inactive) and 95.2% (inactive) | 111% (inactive) and 115% (inactive) | –
NNc1c2ccccc2nc2ccccc12 | 47.4% (inactive) | 48.5% (inactive) | – | 64.6% (inactive) | 10% (inactive) | 88.1% (inactive) | 33.2% (inactive) | 23.6% (inactive) | 34.2% (inactive) | 67.6% (inactive)
O=C1C=CC(=CC=C2C=CN(CCCCCCCCCCCO)C=C2)C=C1 | 20% (inactive) | 59.6% (inactive) | – | 44.5% (inactive) | 17.5% (inactive) | 24% (inactive) | 18.2% (inactive) | 46.3% (inactive) | 67.2% (inactive) | -42.6% (active)
CCN(CC)c1ccc(NC(C(=O)c2ccccc2)c2ccccc2)cc1 (stereo unspecified) | 44.4% (inactive) | 60.1% (inactive) | – | 123% (inactive) | – | 73.7% (inactive) | 21.8% (inactive) | 92.5% (inactive) | -57.1% (active) | 20.5% (inactive)
Cc1nc(N=C(N)N)nc2ccc3ccccc3c12 | 27.6% (inactive) | 25.8% (inactive) | – | -14% (active) | – | -25.5% (active) | -35.1% (active) | 20.6% (inactive) | 10.8% (inactive) | –
Oc1ccc(N=Nc2ccccn2)c(O)c1 | 29.2% (inactive) | 21.1% (inactive) | – | 15.8% (inactive) | – | 57.6% (inactive) | 29.3% (inactive) | 17.5% (inactive) | 10.3% (inactive) | 8.83% (active)
CC[N+](CC)=c1ccc2nc3c(cc(N)c4ccccc43)oc-2c1 | -41.8% (active) | -48% (active) | – | -69% (active) | – | -60.3% (active) | -48.4% (active) | -19.4% (active) | -79% (active) | –
CSC1SCC2C(=O)N(C)C(C(C)C)C(=O)OCC(NC(=O)c3cnc4ccccc4n3)C(=O)NC(C)C(=O)N(C)C1C(=O)N(C)C(C(C)C)C(=O)OCC(NC(=O)c1cnc3ccccc3n1)C(=O)NC(C)C(=O)N2C (stereo unspecified) | -28.2% (active) | -5.57% (active) | – | -12.4% (active) | – | -20.3% (active) | -16.1% (active) | -15.2% (active) | -10.6% (active) | –
Clc1cc(Cl)c(Cl)nn1 | 105% (inactive) | 99.8% (inactive) | – | 94.2% (inactive) | – | 91.9% (inactive) | 80.7% (inactive) | 57.9% (inactive) | 99.4% (inactive) | –
O=C(/C=C/c1cccnc1)c1ccccc1 | 96.6% (inactive) | 96.6% (inactive) | – | 108% (inactive) | – | 84% (inactive) | -44.2% (active) | 99.3% (inactive) | 93.7% (inactive) | 101% (inactive)
CCCCCCCCCCSC(=N)N | 87.4% (inactive) | 99.7% (inactive) | – | 68% (inactive) | – | 21.6% (inactive) | 45.6% (inactive) | 77% (inactive) | 51% (inactive) | –
CC(=O)Nc1cc(C)ccc1C | 95.1% (inactive) | 98.7% (inactive) | – | 107% (inactive) | – | 106% (inactive) | 96.1% (inactive) | 100% (inactive) | 106% (inactive) | 102% (inactive)
COC(=O)C1C(O)C(C)C(O)C(C)C=C(C)C2=C3C(=C(C)C(=O)c4c(O)c(c(C)c(OC(C)=O)c43)NC(=O)C(C)=C/C=C\C(C)C(O)C(C)C1O)OCO2 (stereo unspecified) | 107% (inactive) | 104% (inactive) | – | – | – | -5.62% (active) | 75.3% (inactive) | 112% (inactive) | 101% (inactive) | –
COC1OCC(O)C(O)C1O (stereo unspecified) | 98.3% (inactive) | 108% (inactive) | – | 102% (inactive) | – | 103% (inactive) | 97.5% (inactive) | 101% (inactive) | 101% (inactive) | 107% (inactive)
CC(C)(C)CC(C)(C)c1ccc(OCCO)cc1 | 106% (inactive) | 105% (inactive) | – | 110% (inactive) | – | – | – | 96.4% (inactive) | 109% (inactive) | –
O=C1NC(=O)c2cc([N+](=O)[O-])ccc21 | 105% (inactive) | 97.7% (inactive) | – | 101% (inactive) | – | 82.3% (inactive) | 102% (inactive) | 107% (inactive) | 112% (inactive) | –
CCN1/C(=C/C=C/C=C/c2sc3ccccc3[n+]2CC)Sc2ccccc21 | -22.8% (active) | 11.8% (inactive) | – | -29% (active) | -69.7% (active) | -28.3% (active) | -57.6% (active) | -64.5% (active) | -57.6% (active) | -87.7% (active)
